# In the library only some 3.2% were active in any assay of this set; here they are far more common.
# GDH-TPI inh: GDH-TPI coupled enzyme inhibition counter-screen; 360,000 tested, 1.2% active; inhibition, % at 4.8 µM; GDH-TPI coupled enzyme counterscreen, NADH absorbance; AID 588335; in the data active means inhibition above about 30%
# PrPC TRFRET: reduces human prion protein on the cell surface; inhibition, % at 13.8 µM; cell surface PrPC, TR-FRET read-out; 370,000 tested, 0.43% active; AID 720596; in the data active means inhibition above about 24%
# Y pestis TopoI: inhibitors of Yersinia pestis topoisomerase I; Y. pestis Topo-I cleavage product accumulation, plate reader; 360,000 tested, 0.064% active; activity, % at 10 µM; in the data active means activity above about 50%, passing the limit was not always enough
# FBA Mtb inh: inhibitors of M. tuberculosis fructose-bisphosphate aldolase; P9WQA3; purified M. tuberculosis FBA, fluorescence read-out; inhibition, % at 1 µM; 360,000 tested, 2.3% active; AID 588726; in the data active means inhibition above about 27%
# TcdB GH inh: inhibitors of Clostridioides difficile toxin B glycohydrolase; 350,000 tested, 0.24% active; inhibition, % at 9.99 µM; TcdB glycohydrolase enzymatic assay, plate reader; P18177; in the data active means inhibition above about 10%
# Hits are given with their value; 0 = inactive; - = no result given; + = active, no number.
SMILES,GDH-TPI inh,PrPC TRFRET,Y pestis TopoI,FBA Mtb inh,TcdB GH inh
NC(=O)C1CCN(C(=O)c2ccc3ncsc3c2)CC1,0,0,0,0,0
Cc1c(C)c2c(OCC(=O)NC3CC3)cc3c(c2oc1=O)CCC(C)(C)O3,0,0,0,+,0
O=Cc1ccc(-c2ccc(C(=O)O)cc2)o1,42,0,0,0,0
Cc1ccccc1CC1S/C(=N/N=C/c2ccco2)NC1=O (stereo unspecified),-,0,-,-,0
CCc1ccc(-c2cnc3nc[nH]c(=O)c3n2)cc1,0,0,0,135,0
COc1ccc(/C=N/N=C2/NC(=O)CC(C(=O)O)S2)cc1 (stereo unspecified),55,0,0,0,0
CCOC(=O)c1cc(-c2ccc(/C=C3/C(=O)NC(=O)C(C#N)=C3C)o2)ccc1Cl,35,0,0,0,0
CC(C)C1S/C(=N/N=C/c2ccco2)NC1=O (stereo unspecified),57,0,0,0,-
Cc1ccc(OCC(=O)NCCC2=CCCCC2)cc1,0,0,0,0,-
COCCNC(=S)N/N=C/c1ccc(-c2ccc([N+](=O)[O-])cc2)o1,32.5,0,0,0,0
O=C(C[C@@H]1CC[C@H]2[C@@H](COC[C@H](O)CN2C(=O)Nc2ccc(Cl)c(Cl)c2)O1)NCc1ccc(F)cc1,-,-,-,-,0
CC1(C)CCCN(C(=O)c2coc(=O)c(Br)c2)C1,0,0,0,51,-
Cc1noc(C)c1S(=O)(=O)Nc1ccc2c(c1)CC(=O)N([C@H](C)CO)C[C@@H](C)[C@H](CN(C)Cc1ccc(C(=O)O)cc1)O2,-,-,-,-,0
CCCc1cc(NCC2CCCO2)n2c(nc3ccccc32)c1C#N (stereo unspecified),0,0,0,192,-
CCN(CC)C(=O)[C@H]1C[C@H](CC(=O)NCC23CC4CC(CC(C4)C2)C3)C(=O)N2CCc3c([nH]c4cc(-c5ccco5)ccc34)[C@]12C,0,0,0,0,0
c1ccc2c(Nc3nnc(-c4ccncc4)s3)cccc2c1,38,0,0,0,-
C[C@@H]1CN([C@@H](C)CO)C(=O)c2cc(NC(=O)Cn3cnnn3)ccc2O[C@H]1CN(C)C(=O)NC1CCCCC1,-,-,-,-,0
O=C(CCN1C(=O)S/C(=C/c2ccc(F)cc2)C1=O)Nc1ccc(O)c(C(=O)O)c1,32,0,0,0,0
O=C(CNC(=O)c1ccccc1Br)N/N=C/c1ccc(O)cc1,0,0,0,0,13
COc1ccc(Cl)cc1NC(=O)CN(C)C(=O)c1cc2c(s1)CCCC2,0,0,0,0,11.6
Cc1cc(OC(C)C(=O)NCc2ccccn2)c2c(C)c(Cc3ccccc3)c(=O)oc2c1 (stereo unspecified),0,0,0,0,0
O=C(c1cc2c(s1)-c1ccccc1OC2)N1CCN(c2ccccn2)CC1,0,0,0,0,0
COc1ccc(/C=C/C(=O)NC(=S)NNC(=O)Cc2cccs2)cc1OC,37.6,0,0,0,-
O=C(O)c1nn(Cc2ncc(-c3cccc(Cl)c3)o2)c(=O)c2ccccc12,0,0,52,0,0
C[C@@H]1CCCCO[C@H](CN(C)Cc2ccc(C(F)(F)F)cc2)[C@H](C)CN([C@@H](C)CO)C(=O)c2cc(NS(=O)(=O)c3cn(C)cn3)ccc2O1,-,-,-,-,0
SMILES,GDH-TPI inh,PrPC TRFRET,Y pestis TopoI,FBA Mtb inh,TcdB GH inh
Cc1c(C2(O)CCCCC2)[nH]c2ccccc12,-,0,-,-,0
CN1C(=O)c2cc(NC(=O)c3cccc(C(F)(F)F)c3)ccc2OC[C@@H]2O[C@@H](CC(=O)O)CC[C@@H]21,-,-,-,-,0
O=C(N/N=C\c1cccc(OC(=O)c2ccco2)c1)c1ccc2c(c1)OCO2,0,0,0,0,-
CCc1ccc(-c2ccc(C(=O)O)c(C)n2)cc1,0,0,0,0,-
CN(C)CCCN1C(=O)C(=O)/C(=C(/O)c2ccncc2)C1c1cccnc1 (stereo unspecified),0,0,0,0,-
CC(=O)Nc1ccc(NC2=CC(=O)CC(C)(C)C2)cc1,0,0,0,0,-
CCCN1[C@H](C(=O)N[C@@H](C)c2ccccc2)[C@@H](CO)[C@@H]2Cn3c(ccc(-c4ccc(F)cc4)c3=O)[C@@H]21,-,-,-,-,0
Cc1ccc(C(=O)Nc2nnc(C)s2)o1,0,0,0,0,-
COc1cc(/C=C/C(=O)c2ccc([N+](=O)[O-])o2)ccc1O,0,0,0,0,11.6
CN(C)CCCN1C(=O)C(=O)/C(=C(/O)c2ccncc2)C1c1cccc(Br)c1 (stereo unspecified),31,0,0,0,-
C[C@@H]1CN([C@@H](C)CO)C(=O)c2cc(NC(=O)C3CCCCC3)ccc2O[C@@H]1CN(C)S(C)(=O)=O,-,-,-,-,0
COc1cc(/C=N/NC(=O)c2sc(N)c(C#N)c2C)ccc1O,60.7,0,0,0,-
CCOCCCn1c(=NC(=O)c2cccs2)c(C#N)cc2c(=O)n3ccccc3nc21,0,0,0,+,0
O=C(N/N=C/c1ccc([N+](=O)[O-])o1)c1ccc(O)cc1,39.9,0,0,0,0
Cc1ccc(C(=O)N2CCN(c3cccc(Cl)c3)CC2)cc1C,31,0,0,0,0
COc1ccc(C#Cc2cnc3c(c2)C(=O)N([C@@H](C)CO)C[C@H](C)[C@H](CN(C)C)O3)cc1,-,-,-,-,0
CCCc1cc(NCCCN(C)C)n2c(nc3ccccc32)c1C#N,0,0,0,112,0
O=C(NC(=S)Nc1ccccc1O)c1ccc(-c2ccc(Cl)cc2)o1,0,0,0,0,-
CCN1[C@@H]2c3ccc(C4=CCCC4)c(=O)n3C[C@@H]2[C@@H](CO)[C@@H]1C(=O)NCc1cccc(OC)c1,-,-,-,-,0
COc1cc(/C=N/N=C2/NC(=O)C(Cc3ccc(F)cc3)S2)ccc1O (stereo unspecified),42.0,0,0,0,0
COc1cc(OC)c2c(=O)c(OC)c(-c3ccc(OC)c(OC)c3)oc2c1,0,-,0,102.7,-
COc1ccc(C(=O)/C=C/N(C)C)cc1OC,34,0,0,0,-
Cc1c2ccccc2nc2c(F)c(NCCO)c(F)c(F)c12,0,0,0,0,-
CC(C)C(NC(=O)c1ccc2c(c1)OCO2)C(=O)N/N=C/c1cccs1 (stereo unspecified),0,0,0,0,0
O=C(Nc1nncs1)Oc1ccccc1,0,0,0,0,0
SMILES,GDH-TPI inh,PrPC TRFRET,Y pestis TopoI,FBA Mtb inh,TcdB GH inh
COCCNC(=O)C[C@@H]1CC[C@H]2[C@H](COc3ccc(NC(=O)c4cc(C)on4)cc3C(=O)N2C)O1,-,-,-,-,0
Cc1cc(Nc2cnc3ccccc3n2)n(-c2ccccc2)n1,0,0,0,0,-
O=C(NN=Cc1ccc2c(c1)OCO2)c1ccccc1,37.7,0,0,0,0
CNc1cncc(-c2cccc(O)c2)n1,0,0,0,200,0
Cc1cc(=O)[nH]c(N/N=C/c2ccc(Cl)c([N+](=O)[O-])c2)n1,0,0,0,0,0
CCCCNc1c(-c2cccc(-c3cc(C(C)=O)cs3)c2)nc2cc(C)ccn12,33,0,0,0,-
C[C@]12CCC3C4(C=CC5(C=C4C(=O)C4CCCCC4)C[C@@H](O)CC[C@]35C)C1CC[C@@]2(O)CN1CCC(n2c(=O)[nH]c3ccccc32)CC1 (stereo partly specified),-,-,-,-,0
CC(=O)Nc1ccc2nc(-c3cccs3)[nH]c2c1,44,0,0,+,-
CCCCCCSc1cc(-c2nc3cnccn3c2NCCCC)ccc1OC,0,-,0,0,0

# Compound activity deposited in PubChem BioAssay by several laboratories.
